# Test results from PubChem BioAssay AID1030 (National Center for Advancing Translational Sciences (NCATS), 2008).
# About 16,000 (7.3%) of roughly 220,000 compounds were called active. Entries that show only a call come without a potency. Roughly 25% stayed inconclusive and do not appear here. This is one part of a sample in which actives are shown more often than they occur. Calls follow the shape of the dose curve; as a rule, active = well fitted inhibition curve with a large enough effect (not every such curve was filed as active); inconclusive = small, poorly fitted or top-dose-only effect, or another doubt; inactive = no such curve, though single readings can be large or run the other way.
# Molecular target: Aldehyde dehydrogenase 1A1 (Homo sapiens) (UniProt P00352)
# Experiment: qHTS Assay for Inhibitors of Aldehyde Dehydrogenase 1 (ALDH1A1)
# Settings: Purified ALDH1A1, NADH fluorescence, propionaldehyde substrate; series mostly up to 75.3 µM
# Potency is read from the fitted curve at half-maximal effect.
# Aldehyde dehydrogenase 1A1 (Homo sapiens), sequence (P00352 whole entry, looked up): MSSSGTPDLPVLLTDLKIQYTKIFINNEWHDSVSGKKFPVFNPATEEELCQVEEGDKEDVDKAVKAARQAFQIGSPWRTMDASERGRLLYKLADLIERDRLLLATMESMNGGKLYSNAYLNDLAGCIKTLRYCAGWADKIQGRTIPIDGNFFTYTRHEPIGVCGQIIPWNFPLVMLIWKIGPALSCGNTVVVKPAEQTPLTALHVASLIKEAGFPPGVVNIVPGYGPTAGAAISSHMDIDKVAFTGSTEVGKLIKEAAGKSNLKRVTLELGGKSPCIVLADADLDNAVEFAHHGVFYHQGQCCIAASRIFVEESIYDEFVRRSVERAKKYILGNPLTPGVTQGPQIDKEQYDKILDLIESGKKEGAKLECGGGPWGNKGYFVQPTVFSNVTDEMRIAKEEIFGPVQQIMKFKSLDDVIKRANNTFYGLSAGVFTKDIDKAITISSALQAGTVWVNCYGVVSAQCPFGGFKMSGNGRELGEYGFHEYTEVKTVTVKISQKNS
row,SMILES,Potency
1,COc1cc2nc(CN(C)Cc3ccc(F)cc3)[nH]c(=O)c2cc1OC,inactive
2,O=C(COC(=O)c1cnc(Cl)c(Cl)c1)NCc1ccco1,20 µM (active)
3,c1ccc(Nc2n[nH]nc2-c2ccccc2)cc1,inactive
4,C=C1c2cccc(OC)c2O[C@H](C(=O)OCC)[C@@H]1CCCCCC,inactive
5,CCc1ccc(NC(=O)c2ccc(Cn3cc([N+](=O)[O-])cn3)cc2)cc1,inactive
6,COc1ccc(-n2c(C)nc3c(cnn3-c3ccccc3)c2=O)cc1,inactive
7,COc1cc(NC(=O)c2cc([N+](=O)[O-])ccc2Br)ccc1NC(=O)c1ccco1,inactive
8,CC(C)NC(=O)CSc1nnc(COc2ccccc2Cl)o1,inactive
9,CSc1nc(C)cc(SC(C(C)=O)C(=O)Nc2ccccc2)n1 (stereo not drawn),15.8 µM (active)
10,CCn1cc(C(=O)NCC2CCCO2)c(=O)c2cc(S(=O)(=O)N3CCCCC3)ccc21 (stereo not drawn),15.8 µM (active)
11,Cc1noc(C)c1COc1cccc(C(=O)Nc2cccnc2)c1,inactive
12,CSc1nc2sc3c(c2c(=O)[nH]1)CCc1ccccc1-3,inactive
13,O=c1cc(N2CCCCC2)c(-c2ccccc2)nn1Cc1cccc(F)c1,inactive
14,CCc1cc2c(NC3CCCC3)ncnc2s1,inactive
15,CC(=O)Nc1ccc(NC(=S)NC(=O)c2ccc([N+](=O)[O-])c(C)c2)cc1,inactive
16,CC(C)(C)NC(=O)NC(=O)COC(=O)Cc1c(F)cccc1Cl,inactive
17,COC(=O)CCNc1ccc2c(c1)OCCO2,inactive
18,O=C(CNC1CCCCC1)NCC1(c2ccccc2)CCCC1,inactive
19,C/C(=N\NC(=O)COc1c(C)cccc1C)c1cccs1,inactive
20,O=C(CN1C(=O)COc2ccccc21)Nc1ccc(F)cc1,22.4 µM (active)
21,COc1ccccc1NC(=O)CSc1nnc(Cn2nnc(-c3ccccc3)n2)n1-c1ccccc1,2.82 µM (active)
22,O=C(/C=C/c1ccc(Cl)c([N+](=O)[O-])c1)c1cccnc1,inactive
23,Cn1nnc(NC(=O)CSc2ncn[nH]2)n1,inactive
24,Cc1cc(OC(=O)c2ccccc2Cl)ccc1N1C(=O)CCC1=O,inactive
25,O=S(=O)(Cc1noc(-c2ccc(OC(F)(F)F)cc2)n1)c1ccc(F)cc1,inactive
26,O=C(O)c1ccc(/C=N/NC(=S)NCc2ccccc2)cc1,inactive

row,SMILES,Potency
1,N#CC1(C#N)C(C(=O)C23CC4CC(CC(C4)C2)C3)C12CCOCC2 (stereo not drawn),inactive
2,CCn1cc(/C=C2/SC(=S)NC2=O)c(C)n1,inactive
3,CCOC(=O)CN1C(=O)N[C@@H](c2ccc(Br)cc2)C(C(C)=O)=C1C,inactive
4,COc1ccc(NS(=O)(=O)c2cc(NC(=O)CC(=O)c3ccc([N+](=O)[O-])cc3)ccc2C)cc1,inactive
5,CC(Sc1nnnn1C)C(=O)NC(=O)NC1CCCCC1 (stereo not drawn),inactive
6,Cc1c(C(=O)NCc2ccccc2)cnn1-c1ccccc1,inactive
7,O=C(CSc1nnc(-c2ccco2)n1-c1ccccc1)NCCc1ccccc1,inactive
8,C=CCNC(=S)NNc1ncnc2sc3c(c12)CC(C)(C)OC3,1.41 µM (active)
9,Cc1ccc(NC(=S)NCCN2CCOCC2)cc1,inactive
10,Cc1ccc(C(=O)NCC(=O)O)s1,inactive
11,CC(=O)Cc1nsc(NC(=O)c2csc3c2CCCC3)n1,inactive
12,CCOC(=O)c1ccc(NC(=O)c2cc(=O)[nH]c3ccccc23)cc1,inactive
13,CCOc1c2ccc(C(=O)NCc3ccc(OC(F)(F)F)cc3)cc2nn1C,3.16 µM (active)
14,O=C(c1ccccn1)c1ncc(C(F)(F)F)cc1Cl,inactive
15,COc1ccc(N2CCN(C(=O)C3CCN(S(=O)(=O)c4ccc(C)cc4)CC3)CC2)cc1,inactive
16,COc1cc(OC)c2c(-c3cccc(-c4cccc(N)c4)c3)cc(=O)oc2c1,inactive
17,COc1ccc(N2CCN(C(=O)CSc3ncnc4c3cnn4-c3ccc(OC)cc3)CC2)cc1,inactive
18,CCOCCCN(C(=O)Cn1nnc(-c2ccc(OC)c(OC)c2)n1)C(CC)C(=O)NC1CCCC1 (stereo not drawn),inactive
19,FC(F)Oc1ccc(NC(=S)NCc2ccco2)cc1Cl,14.1 µM (active)
20,CC(=C1C(=O)c2ccccc2C1=O)N1CCN(c2ccccn2)CC1,12.6 µM (active)
21,CC(Sc1nncn1C)C(=O)Nc1cc(C(F)(F)F)ccc1N1CCOCC1 (stereo not drawn),inactive
22,COC(=O)Cc1csc(Nc2c(C)n(C)n(-c3ccccc3)c2=O)n1,inactive
23,COc1cccc(CNC(=O)CCC2CCCN(Cc3ccc(OC(F)F)cc3)C2)c1 (stereo not drawn),inactive
24,Cc1cc(C)c(C2C3=C(Nc4c2c(C)nn4-c2ccccn2)c2ccccc2C3=O)c(C)c1 (stereo not drawn),inactive
25,CCCCN(CC)CCNC(=O)c1[nH]c(C)c(C(C)=O)c1C,10 µM (active)
26,Cc1ccc(NC(=S)NC(=O)c2ccc(-c3ccccc3)cc2)c(C)c1,11.2 µM (active)

row,SMILES,Potency
1,CSc1ccc(CN(C)CC(=O)NCc2ccc(F)cc2)cc1,inactive
2,CCCN(C(=O)CSc1nnnn1C)c1c(N)n(Cc2ccccc2)c(=O)[nH]c1=O,inactive
3,O=C(CSCc1ccc(Cl)cc1)N1CCN(Cc2ccc3c(c2)OCO3)CC1,inactive
4,COc1ccc(Nc2cc(C)nc(-n3nc(C)cc3C)n2)cc1,inactive
5,COc1cc(CN2CCNC(=O)C2CC(=O)NCCc2ncccc2C)cc(OC)c1 (stereo not drawn),23.8 µM (active)
6,NC(=S)N/N=C/c1ccc([N+](=O)[O-])cc1,inactive
7,C=CCNC(=O)CSc1nc2sc(C)c(C)c2c(=O)[nH]1,inactive
8,CONc1nc2nonc2nc1NOC,inactive
9,Cc1cc(C)n(CC(=O)Nc2ccc([N+](=O)[O-])cc2)n1,inactive
10,Cc1cc(C)n2nc(SCC(=O)NC(=O)NCc3ccco3)nc2n1,inactive
11,CC1CC(=O)Nc2ccccc2N1S(=O)(=O)c1cccs1 (stereo not drawn),inactive
12,CCCCN1C(=O)/C(=C2/C=CC=CN2C)SC1=S,22.4 µM (active)
13,COCCNC(=O)NC(=O)COC(=O)C1(c2ccc(Cl)cc2)CC1,inactive
14,N#C/C=C(/c1ccc(F)cc1)N1CCOCC1,inactive
15,Cc1cc(C)nc(/N=C2\NC(=O)CC(C(=O)O)N2c2ccc(Cl)cc2Cl)n1 (stereo not drawn),inactive
16,Cc1cccc(CSc2nnc(C)c(=O)n2N)c1,inactive
17,CC1(C)C2CCC1(C)C(OC(=O)c1ccc(O)cc1)C2 (stereo not drawn),inactive
18,CCOc1ccc(OCc2cccc(C(=O)N(CC)CC)c2)cc1,inactive
19,COc1ccccc1N1CCN(C(=O)CN(Cc2ccc(Cl)cc2)S(C)(=O)=O)CC1,inactive
20,O=C(Cc1ccc(F)cc1)N/N=C/c1ccc2c(c1)OCO2,inactive
21,COC(=O)c1c(C(=O)OC)c2n(c1C)CCS2,inactive
22,Cc1nn(C)c(Oc2ccccc2)c1[N+](=O)[O-],inactive
23,COc1cccc(CNC(=O)CCC2CCCN(C(=O)c3ccoc3C)C2)c1 (stereo not drawn),22.4 µM (active)
24,Cn1nc(C(C)(C)C)c(NC(=O)c2sccc2Cl)c1C(C)(C)C,inactive
25,CCOC(=O)Cc1ncccc1C(=O)Nc1ccc(OC(F)(F)F)cc1,inactive
26,O=C1N/C(=C/c2cccs2)C(=O)N1Cc1ccc(F)cc1,inactive

row,SMILES,Potency
1,COc1cccc(CNC(=O)Cc2csc(Nc3nc(=S)[nH]c4ccccc34)n2)c1,inactive
2,COc1ccc(-n2nnnc2SCc2nc(N)nc(N3CCOCC3)n2)cc1,inactive
3,COc1cccc([C@@H]2Oc3ccc(Br)cc3C(=O)[C@H]2OC(=O)NCc2ccc3c(c2)OCO3)c1,inactive
4,CC1=C(C)CC(C(=O)NC(C)CCc2ccccc2)C(C(=O)O)C1 (stereo not drawn),inactive
5,Nc1ncc(-c2cc3ccccc3oc2=O)s1,11.2 µM (active)
6,COc1ccc(NC(=O)c2ccccc2[N+](=O)[O-])cc1OC,inactive
7,CNC(=O)NC(=O)CSc1nnc(-c2ccc(F)cc2)n1CC1CCCO1 (stereo not drawn),inactive
8,O=C(Cc1cc(=O)[nH][nH]1)N/N=C/c1ccccc1[N+](=O)[O-],inactive
9,CCOCC(=O)Nc1ncc(S(=O)(=O)c2ccc([N+](=O)[O-])cc2)s1,3.55 µM (active)
10,CC1COc2ccccc2N1S(=O)(=O)c1ccccc1 (stereo not drawn),inactive
11,Cc1ccc(N2C(=O)CC(NCc3ccc4c(c3)OCO4)C2=O)cc1Cl (stereo not drawn),22.4 µM (active)
12,CC(CC(=O)O)CC(=O)NNC(=O)c1cccc(Br)c1 (stereo not drawn),inactive
13,CCc1ccnc(NS(=O)(=O)c2ccc3c(c2)OCCO3)c1,inactive
14,CCc1nc2ccccc2c(C(=O)OC2CCCCC2=O)c1C (stereo not drawn),inactive
15,CCn1c(-c2cc(OC)ccc2OC)csc1=Nc1c(C)n(C)n(-c2ccccc2)c1=O,22.4 µM (active)
16,Oc1ccc(-c2onc3ccc(Cl)cc23)cc1,11.2 µM (active)
17,O=C(/C=C/c1ccc2c(c1)OCCO2)c1ccc(O)cc1,inactive
18,Cc1cccc(C)c1OCC(=O)NC(Cc1c[nH]c2ccccc12)C(=O)O (stereo not drawn),inactive
19,CCOc1ccc(-n2c(SCC(=O)NC3CCS(=O)(=O)C3)nnc2-c2cccnc2)cc1 (stereo not drawn),inactive
20,COc1ccccc1CC(NC(C)=O)C(=O)NC1CCN(C(=O)Nc2ccccc2Cl)CC1 (stereo not drawn),inactive
21,CCCCCCCCCCCCCCCCO,inactive
22,CCN(CC)CC(=O)Nc1sc2c(c1C(=O)c1ccccc1C)CCC2,inactive
23,CCNC(=S)N1CCN(C(=O)c2ccco2)CC1,inactive
24,CCNC(=O)COc1cc(C)c(Br)c(C)c1,inactive
25,O=C(Nc1cc(S(=O)(=O)N2CCOCC2)ccc1Cl)c1cc(=O)c2ccccc2o1,inactive
